Screening data: PubChem BioAssay, several laboratories
PKA-R2B act: activates the human PKA-R2B holoenzyme complex; activation, % at 11.4 µM; P22694+P31323; AID 504700; PKA-R2B holoenzyme dissociation, Cy5-IP20 fluorescence polarization; R2B truncated from residue 108, S112A mutant; 0% DMSO only, 100% 113 µM cGMP; actives 0.079% (n = 340,000);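 active = activation above a cutoff set at the mean over all compounds plus 3 SD, cut at about 18% in these data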;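 note: higher means more holoenzyme dissociation and a rise in polarization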
PG9 binder: PG9 antibody binding by small molecule; actives 0.43% (n = 360,000); inhibition, % at 6.7 µM; TR-FRET gp120-PG9 antibody binding; in the data active = inhibition above about 8.5%
PKA-R1A act: activators of PKA-R1A complex; P00514+P68181; PKA-R1A dissociation, Cy5-IP20 fluorescence polarization; scaled: DMSO 0%, 113 µM cGMP 100%; activation, % at 11.4 µM; actives 0.083% (n = 340,000); AID 504707;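 active = percent activation above the mean of all tested compounds plus 3 SD, cut at about 19% in these data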;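 note: higher means more PKAc released from R1A so a rise in polarization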
NR1D1 modulator: modulates human Rev-erb alpha binding to DNA. Rev-erbα–FITC-DNA binding, fluorescence polarization, 90 min. P20393. activity, % at 10 µM. actives 0.79% (n = 370,000). AID 1259318;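 active = activity above about 14%, limit read from the data; passing the limit was not always enough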;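 note: 0% = DMSO wells with 35 nM protein and 100% = DMSO wells with 750 nM protein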
Target sequence (P20393 whole entry, looked up): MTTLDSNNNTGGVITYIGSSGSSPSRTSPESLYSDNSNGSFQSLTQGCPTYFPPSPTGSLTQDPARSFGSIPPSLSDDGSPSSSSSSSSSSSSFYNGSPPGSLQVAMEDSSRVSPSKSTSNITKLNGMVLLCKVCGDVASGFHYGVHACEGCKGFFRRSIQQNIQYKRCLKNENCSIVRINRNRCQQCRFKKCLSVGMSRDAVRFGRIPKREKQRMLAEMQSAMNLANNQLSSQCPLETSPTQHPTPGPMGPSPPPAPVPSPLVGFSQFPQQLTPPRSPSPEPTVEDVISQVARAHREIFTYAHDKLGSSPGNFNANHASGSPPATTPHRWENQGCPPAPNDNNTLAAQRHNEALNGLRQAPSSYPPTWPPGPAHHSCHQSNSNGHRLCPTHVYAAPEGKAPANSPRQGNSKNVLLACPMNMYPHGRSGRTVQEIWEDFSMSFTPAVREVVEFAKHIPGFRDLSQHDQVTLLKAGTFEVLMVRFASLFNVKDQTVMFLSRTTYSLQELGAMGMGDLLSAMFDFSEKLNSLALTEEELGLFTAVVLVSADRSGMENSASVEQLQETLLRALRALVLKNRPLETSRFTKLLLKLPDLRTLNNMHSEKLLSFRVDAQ
NR1D1 mod conf: Rev-erb alpha (human) modulation, hit confirmation. shares compounds with NR1D1 modulator. Rev-erb alpha FITC-DNA binding, fluorescence polarization, 90 min. activation, % at 25 µM. actives 61% (n = 3,000);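 active = activation at or above a set limit, or at least 3 SD above the negative control mean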;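 note: 0% = 35 nM protein with DMSO and 100% = 750 nM protein high control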
RORg counter: RORgamma DNA-binding activity, dose-response counter-screen; actives 8% (n = 910); IC50, µM; shares compounds with NR1D1 modulator; purified RORgamma protein-FITC-DNA binding, fluorescence polarization; AID 1259320;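 active = Compounds whose fitted half-maximal concentration for disrupting protein-DNA binding is below 10 micromolar; the record names Rev-erb in its text, so the target is in doubt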
* marks the source's active call; other numbers are inactive results; . = no result shown. This is a sample that favours compounds with a hit; in the whole collection about 1.2% have one here.

SMILES	PKA-R2B act	PG9 binder	PKA-R1A act	NR1D1 modulator	NR1D1 mod conf	others
COC(=O)C1CN(Cc2ccccc2)CCS(=O)(=O)N1Cc1ccc(OC)cc1 (stereo not given)	.	.	.	-0.9	.
Cc1ccc(OCCNC(=O)CCc2nc3sc4c(c3c(=O)[nH]2)CCCC4)cc1	8.4	7.2	7.2	19.5*	12.1
O=c1c2ccccc2ncn1-c1ccc(Cl)c(Cl)c1	1.8	-1.0	-7.5	29.5*	36.8*	RORg counter=>40
C=CCNc1nc(NCc2ccc(NC(C)=O)cc2)c2sc(-c3ccccc3)cc2n1	.	-0.6	.	65.5*	75.9*	RORg counter=>40
CC(C)CNC(=O)OCc1cn(Cc2cccc(C(F)(F)F)c2)nn1	.	.	.	-0.5	.
CCCC(=O)Nc1cccc(-c2nc3ccccc3o2)c1	-4.5	-0.1	4.0	3.3	.
O=C(CN1CCc2onc(-c3ccc(-n4cc(-c5ccccc5)nn4)cc3)c2C1=O)N1CCOCC1	.	.	.	-0.7	.
O=C(O)CCC(=O)N1CCN(c2nc(-c3ccccc3)c3cc(Br)ccc3n2)CC1	8.4	8.1	-1.0	1.4	.
COc1ccc(OCC(=O)Nc2cccc(-c3nc4ccccc4o3)c2)cc1	-7.5	5.7	-1.4	26.4*	15.8
O=S1(=O)c2c(cccc2N2CCSCC2)Oc2ccccc2CN1Cc1cn(Cc2cccc(F)c2)nn1	.	.	.	-1.8	.
CCOc1c(N2CCOCC2)cnn(C)c1=O	.	.	.	1.4	.
CCOC(=O)C1CCN(C(=O)C(C)(C)NC(=O)Nc2ccc(N(C)C)cc2)CC1	.	.	.	1.9	.
O=S1(=O)c2ccc(Br)cc2OC[C@@H](Cc2ccccc2)N1Cc1cn(Cc2ccc(F)cc2)nn1	.	.	.	-2.0	.
COc1ccccc1-c1cc(-c2ccccc2)nc(SC(C(N)=O)c2ccccc2)c1C#N (stereo not given)	-0.5	8.2	-7.3	39.2*	20.2*
NC(=O)COC(=O)c1cc(S(=O)(=O)N2CCOCC2)ccc1N1CCCCC1	-2.6	0.6	-12.0	-4.7	.
O=C(CSc1nnc(-c2cccs2)n1-c1ccccc1)Nc1ccccc1	-1.6	54.3*	-11.1	111.8*	92.5*
COc1ccc(NC(=O)NNC(=O)COc2ccc3cc(Br)ccc3c2)cc1	10.8	1.2	0.5	15.7*	7.7
Cc1ccc(C)c(NC(=O)CSc2nc(C)cc(C)c2C#N)c1	-6.2	4.5	8.9	38.0*	25.2*
O=c1c2ccccc2[nH]c(=S)n1Cc1ccccc1	-2.0	0.1	-8.5	18.9*	5.7
CCOC(=O)CSc1nnc(-c2cccs2)n1-c1ccccc1	-11.1	1.4	-6.7	3.0	.
O=c1c2ccccc2c(C=NCc2ccccn2)c(O)n1-c1ccccc1	4.8	1.1	7.3	69.2*	19.8*
Cc1cc(NC(=O)CSc2nc3c(cc2C#N)CCC3)no1	-0.7	-2.2	9.4	23.0*	9.0
COc1cccc(OC(C)CCN2CCC(C(O)(c3ccccc3)c3ccccc3)CC2)c1 (stereo not given)	.	.	.	-3.2	.
C=CCOc1ccc(C2C(C(=O)c3cccs3)=C(O)C(=O)N2c2nnc(C)s2)cc1 (stereo not given)	-1.0	2.4	-10.3	33.5*	53.9*	RORg counter=>40
COc1cc(C(=O)Nc2cccc(-c3nc4cc(C)ccc4o3)c2)cc(OC)c1OC	-10.3	0.6	-11.3	61.1*	54.4*	RORg counter=>40
SMILES	PKA-R2B act	PG9 binder	PKA-R1A act	NR1D1 modulator	NR1D1 mod conf	others
O=C(CSc1nnc(-c2ccncc2)n1-c1ccc(Br)cc1)c1ccccc1	.	.	.	-3.9	.
CCCCc1ccc(NC(=O)COC(=O)c2ccc3ncsc3c2)cc1	-0.7	-1.3	3.5	17.1*	-6.4
COc1ccc(-c2c(C#N)c(SCC(N)=O)nc3c2CCCC3)cc1	-6.6	-2.0	0.7	67.6*	37.3*	RORg counter=>40
COc1cc(NC(=O)CN(C)CCOc2ccccc2)c(C)cc1[N+](=O)[O-]	8.2	0.1	4.1	4.4	.
COc1ccc(-c2cc(-c3ccc(OC)cc3)c(C#N)c(SC)n2)cc1	2.5	2.6	-7.1	108.0*	52.4*	RORg counter=>40
COc1ccc2[nH]c3c(Cl)ncnc3c2c1	-1.3	-0.9	-17.7	6.3	.
O=C(Cn1cnnn1)N[C@@H]1C(=O)N2C(C(=O)O)=C(CSc3nncs3)CS[C@H]12	.	.	.	-7.1	.
CC(C)Nc1nc(-c2cccnc2)nc(-c2ccc(Cl)cc2)c1C#N	-5.3	-0.1	-12.0	247.2*	54.5*	RORg counter=>40
CC[C@@H](C(=O)[C@@H](C)[C@@H](O)[C@H](C)[C@@H]1O[C@@H]([C@@H](CC)C(=O)O)CC[C@@H]1C)[C@H]1OC2(C=C[C@@H](O)[C@]3(CC[C@@](C)([C@H]4CC[C@](O)(CC)[C@H](C)O4)O3)O2)[C@H](C)C[C@@H]1C (stereo not given in full)	.	.	.	2.8	.
COC(=O)c1c(-c2cccc(C)c2)csc1NC(=O)C1CCCO1 (stereo not given)	-1.2	0.8	-6.2	24.1*	27.1*
COc1ccc(CN2CCC(CNC(=O)NCc3ccccc3)CC2)cc1	.	.	.	0.3	.
Nc1c(-c2cccs2)cnc2c(-c3ccc(F)cc3)cnn12	9.0	-1.9	2.3	35.2*	6.4
COCCN(C(=O)COc1ccc(Cl)cc1)c1nnc(-c2cccnc2)s1	-3.8	-0.2	-1.0	24.2*	15.7
Cc1nnsc1-c1onc(C)c1C(=O)Nc1cc(Cl)cc(Cl)c1	-4.1	-1.1	-2.5	24.8*	11.5
Cc1ccc2nc(-c3ccc(NC(=S)NC(=O)CC(C)C)cc3)sc2c1	-6.9	0.8	-11.8	21.6*	10.2
CC(=O)c1ccc(NC(=O)COC(=O)c2ccccc2Sc2ccccc2C#N)cc1	1.4	-1.6	2.6	54.6*	31.3*	RORg counter=>40
CCOC(=O)c1c(NC(=O)c2cccc([N+](=O)[O-])c2C(=O)O)sc2c1CCCC2	3.2	-2.4	-4.1	-1.3	.
Cc1cc(C(F)(F)F)n(-c2nc(C(=O)NN)cs2)n1	1.1	1.4	-8.2	1.1	.
Cc1nc(SC(C(N)=O)c2ccccc2)c(C#N)c(C)c1C (stereo not given)	.	-3.6	.	-3.8	.
CCCCN(C(=O)c1ccco1)c1nnc(-c2cc(OC)c(OC)c(OC)c2)s1	3.4	-2.1	-5.7	99.0*	15.5
CCc1ccc(NC(=O)CCc2nc3sc4c(c3c(=O)[nH]2)CCCC4)cc1	-13.1	7.3	-1.0	18.6*	6.8
Cn1cc(C(=O)NCc2cccs2)c(=O)c2cc(S(=O)(=O)N3CCCC3)ccc21	-2.8	-1.2	4.7	28.1*	24.6*
COc1ccc(N(Cc2cc3cccc(C)c3[nH]c2=O)S(=O)(=O)c2ccc(Cl)cc2)cc1	9.0	0.2	-13.0	20.6*	14.1
CCOc1cccc(-c2nnc3sc(-c4cc(OC)c(OC)c(OC)c4)nn23)c1	6.0	0.1	4.1	24.9	.
CC(C)(C)C(=O)NC1CCCCN(Cc2cccc(Cl)c2)C1=O (stereo not given)	.	.	.	8.7	.
COc1ccccc1NC(=O)c1sc2nc(Cc3ccccc3)cc(C(F)(F)F)c2c1N	-1.4	.	8.7	44.5*	62.8*	RORg counter=>40
CC(C)CC(=O)Nc1cccc(-c2nc3ccccc3o2)c1	2.0	3.0	-6.6	33.2*	25.9*
CCOc1ccc(CCNC(=O)CCOc2cc(C)ccc2C)cc1OCC	-3.6	0.4	6.3	-1.4	.
